Experimental data published in PubChem BioAssay AID1076 (NMMLSC, 2008).
A number with no mark means an inactive call. Active and inactive are the calls of the source.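 How the source made its calls: active means cell event count below 40, meaning activity score above 60 where score is 100 minus count; inactive means the rest.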

Assay: LNCaP cell loss by flow event count, confirmation, cytotoxicity control for prostate differentiation activator project, single point (AID 1076);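 further: counts scatter-gated live cells after medium removal discards detached dead cells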
Conditions: flow cytometry event count, 4 d, at 100 µM, stronger effect = lower value

SMILES	cell event count
Cc1ccccc1-c1nc(CN2CCC(C(=O)N3CCC(C(N)=O)CC3)CC2)c(C)o1	150
Cc1cccc(-c2nsc(SCC(=O)Nc3nccs3)n2)c1	144
CCOc1ccc2ccccc2c1C(=O)N1CCN(c2ccccc2)CC1	19
CCOc1ccc(C(=O)Nc2ccc(Cl)cn2)cc1Cl	41
CCOC(=O)c1cc2c(=O)n3ccccc3nc2n(CCCOC)c1=NC(=O)c1cccnc1	223
COc1ccc(CCNC(=O)C2CCN(Cc3nc(-c4cccc(Cl)c4)oc3C)CC2)cc1OC	85
CCn1c(=O)cc(SCC(=O)NCCCN2CCN(c3ccccc3F)CC2)c2ccccc21	6
CCN(CC)CCCNC(=O)c1cc2c(-c3ccc(Cl)cc3)nn(C)c2s1	13 (active)
